Results taken from ChEMBL document CHEMBL1157539, “Thousands of chemical starting points for antimalarial lead identification” (Nature, 2010).

Tests used:
Type in all cases: functional
Plasmodium falciparum [1] = experiment: GSK_TCMDC: Inhibition of Plasmodium falciparum 3D7 in whole red blood cells, using parasite LDH activity as an index of growth. Test compounds present at 2uM
Plasmodium falciparum [2] = experiment: GSK_TCMDC: Inhibition of Plasmodium falciparum Dd2 in whole red blood cells, using parasite LDH activity as an index of growth. Test compounds present at 2uM
HepG2 = experiment: GSK_TCMDC: Percent inhibition of human HepG2 cell line. Test compounds present at 10uM.

SMILES	Inhibition (Plasmodium falciparum [1]) [%]	Inhibition (Plasmodium falciparum [2]) [%]	Inhibition (HepG2) [%]
CN(C)CCCNc1ccnc2cc(Cl)ccc12	100	100	10
Cc1cccc(CN2CCCN(Cc3ccc(C(=O)Nc4ccc(Cl)cc4)cc3)CC2)c1.O=C(O)C(F)(F)F	92	17	54
COc1ccc(NC(=O)[C@H](Cc2ccccc2)Nc2cc(C)nc(NCCc3cccs3)n2)cc1.O=C(O)C(F)(F)F	100	83	12
COc1ccc(N(c2nc(-c3cc(Cl)ccc3Cl)cs2)C2CCNC2)cc1.O=C(O)C(F)(F)F (stereo not drawn)	95	9	21
O=C(NCCCNc1ccc2ccccc2n1)c1cc2c(Cl)cc(Cl)cc2[nH]1	100	100	40
Cc1ccc2[nH]c3ccccc3c(=O)c2c1	93	74	0
CS(=O)(=O)O.FC(F)(F)COc1ccc(CNCCCCCCNCc2ccc(OCC(F)(F)F)c3ccccc23)c2ccccc12	100	93	99
O=C(/C=C/c1ccc(Cl)c(Cl)c1)NCCCCCN1CCC(c2c[nH]c3cc(O)ccc23)CC1	100	2	32
O=C(/C=C/c1ccc(Cl)c(Cl)c1)NCCCCCN1CCN(C(=O)Nc2ccc(OC(F)F)cc2)CC1	99	0	20
COc1cc(NC(=O)c2sc(-c3ccc(Cl)cc3)cc2NC(=O)c2cccc(N(C)C)c2)ccc1OCCN1CCCC1	99	67	49
COc1ccc(C=C2SC(=N)N(c3ccccc3OC)C2=O)cc1	97	95	47
COc1ccc(Nc2cc(C)nc(NCc3ccc4c(c3)OCO4)n2)cc1	99	78	26
Cc1cccc2nc(-c3ccc(-c4ccc(NC(=O)Nc5cccc(C#N)c5)cc4)cc3)[nH]c12	100	100	28
CC(Nc1ncc(-c2ccsc2)c(-c2nccs2)n1)c1ccc2c(c1)OCCO2 (stereo not drawn)	81	66	14
CCOc1c(CNCCCNc2cc(=O)c3ccccc3[nH]2)cc(I)cc1C(C)(C)C.Cl	100	89	17
O=C(NC1CC1)c1ccc2cc(C(=O)N3Cc4ccccc4C(c4ccccc4)C3)ccc2c1 (stereo not drawn)	97	64	0
CC(C)(C)c1ccc(NC(=O)c2ccc(CN3CCCN(Cc4cccc(O)c4)CC3)cc2)cc1.O=C(O)C(F)(F)F	100	62	54
Cc1cc(OCCCN2CCC(NS(=O)(=O)c3ccc(Cl)c(Cl)c3)CC2)c2ccccc2n1	96	35	11

SMILES	Inhibition (Plasmodium falciparum [1]) [%]	Inhibition (Plasmodium falciparum [2]) [%]	Inhibition (HepG2) [%]
Cc1cccc(-c2ccc(NC(=O)Nc3ccc4nccc(N5CCN(C)CC5)c4c3)cc2C)n1.Cl	100	95	4
CCCCCCN1CCC(NCc2cccc(C#N)c2)CC1.O=C(O)C(F)(F)F	97	9	5
CCOc1c(CNCCCNc2cc(O)c3ccccc3n2)cc(I)cc1OC	91	6	0
COc1cccc(-c2cc(C(F)(F)F)n3ncc(C(=O)Nc4cc(Cl)ccc4O)c3n2)c1	99	99	0
OC(CNCc1ccccc1OCc1ccccc1)c1cccc(C(F)(F)F)c1 (stereo not drawn)	99	99	12
O=C(NCCc1cccc(F)c1)c1ccc(N2CCN(c3ccncc3)CC2)cn1.O=C(O)C(F)(F)F	94	7	4
O=C(O)C(F)(F)F.OCC1CCN(Cc2ccc(-c3ccc(-c4nc5ccccc5[nH]4)cc3)cc2)CC1	100	84	37
COc1ccc2nccc([C@@H](O)CN3CCC(NC(=O)Cc4ccc(Br)c5ccccc45)CC3)c2c1	98	40	10
O=C(/C=C/c1ccc(Cl)c(Cl)c1)NCCC(CN1CCC(c2c[nH]c3ccccc23)CC1)c1ccccc1 (stereo not drawn)	100	42	84
Cc1cc(=NN=Cc2ccccc2)c2cc(F)ccc2[nH]1	100	94	11
COc1ccc2cc(-c3nc(-c4c(Cl)cccc4Cl)[nH]c3-c3ccnc(NCCCN4CCCCC4C)c3)ccc2c1.O=C(O)C(F)(F)F (stereo not drawn)	94	86	19
COc1cc2nc(NC3CCN(Cc4ccccc4)CC3)nc(N)c2cc1OC	100	30	27
OC(CNc1ccnc(Nc2cccc(Cl)c2)n1)c1ccccc1C(F)(F)F (stereo not drawn)	95	36	40
CCCc1cn2c3c(cc(C(=O)N[C@@H](Cc4ccccc4)[C@H](O)CNC4CCOCC4)cc13)N(C)S(=O)(=O)CC2.O=CO	99	98	1
CS(=O)(=O)Cc1ccc(Nc2nccc(-c3c(-c4cccc(NC(=O)c5c(F)cccc5F)c4)nn4ncccc34)n2)cc1	97	93	86
Cl.N=C(N)Nc1ccc(OCCCCCOc2ccc(NC(=N)N)c(Cl)c2)cc1Cl	92	92	18
Nc1nc(O)c2c(n1)CCc1c(Br)cccc1-2	97	0	66
CC(=O)Nc1ccc(C(=O)Nc2ccc(-c3cccc(-c4nc5cc(C(F)(F)F)ccc5[nH]4)c3)cc2)cn1	100	98	29
